Data taken from PubChem BioAssay (EPA / NIEHS).
Results filed as inconclusive are left out. The source made the active and inactive calls. Rule for the calls, unless noted: active = hit-call score of the fitted dose curve at least 0.9, where 1 is the maximum; inactive = score below 0.9.

Columns and labels:
[1] = ATG_PBREM_CIS: Attagene CIS-FACTORIAL HepG2 Assay for human Phenobarbital-responsive Enhancer Module (PBREM) (AID 2282955); conditions: HepG2 PBREM cis-reporter, Attagene multiplexed transcription; actives raise or lower the signal
Method in brief: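 After a 24 h incubation with test chemical, transfected HepG2 cells yield total RNA; reporter-specific RT-PCR products are fluorescently labelled, HpaI-digested and resolved by capillary electrophoresis against ROX size standards.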

[2] = target: Paired box protein Pax-6 (Homo sapiens) (UniProt P26367); experiment: ATG_Pax6_CIS: Attagene CIS-FACTORIAL HepG2 Assay for human Paired Box 6 (PAX6) (AID 2282956); conditions: HepG2 CIS-FACTORIAL PAX6 reporter transcription, RNA readout; actives raise or lower the signal
Method in brief: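 Transient MRTU transfection of HepG2 → compound exposure 24 h → TriZol RNA, oligo(dT) RT → PCR, 6-FAM primer extension, HpaI cut → capillary electrophoresis; activity fitted both directions against DMSO.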

[3] = ATG_PXRE_CIS: Attagene CIS-FACTORIAL HepG2 Assay for human Pregnane X Receptor Element (PXRE) (AID 2282957); conditions: HepG2 Attagene CIS-FACTORIAL PXRE reporter, mRNA; actives raise or lower the signal
Method in brief: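 Multiplexed cis-reporter assay in transiently transfected human HepG2 cells; 24 h chemical exposure. Reporter transcripts quantified by RT-PCR with fluorescent labeling and capillary electrophoresis.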

[4] = ATG_PPRE_CIS: Attagene CIS-FACTORIAL HepG2 Assay for human Peroxisome Proliferator-activated Response Element (PPRE) (AID 2282958); conditions: HepG2 PPRE cis-element reporter, Attagene transcription factor profiling; actives raise or lower the signal
Method in brief: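 Multiplexed reporter transcription units under cis-regulatory promoters were transfected into HepG2 cells to capture endogenous factor activity. A 24 h incubation preceded RNA isolation and fluorescent RT-PCR fragment analysis.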

[5] = ATG_RORE_CIS: Attagene CIS-FACTORIAL HepG2 Assay for human RAR-related Orphan Receptor Element (RORE) (AID 2282959); conditions: HepG2 Attagene cis-factorial RORE reporter, mRNA; actives raise or lower the signal
Method in brief: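 Fluorescence intensity of reporter-specific cDNA fragments, separated by capillary electrophoresis, gives the signal. Source: HepG2 liver cells transiently transfected with cis-element reporters and exposed 24 h; DMSO-normalized bidirectional fit.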

[6] = ATG_Sox_CIS: Attagene CIS-FACTORIAL HepG2 Assay for human SRY-box transcription factor (SOX) (AID 2282960); conditions: HepG2 Attagene cis-factorial SOX reporter, mRNA; actives raise or lower the signal
Method in brief: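 After 24 h of chemical treatment, transfected HepG2 reporter cells are lysed for total RNA. Transcript levels come from RT-PCR with labelled primer extension and capillary electrophoresis, analysed bidirectionally versus DMSO.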

[7] = target: Transcription factor Sp1 (Homo sapiens) (UniProt P08047); experiment: ATG_Sp1_CIS: Attagene CIS-FACTORIAL HepG2 Assay for human Specificity Protein 1 (Sp1) (AID 2282961); conditions: HepG2 Sp1 cis-reporter transcription, actives raise or lower the signal
Method in brief: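 Sp1-driven reporter mRNA, read as capillary electrophoresis fluorescence after RT-PCR, in transiently transfected HepG2 cells dosed for 24 h; signal change in either direction relative to DMSO.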

[8] = ATG_SREBP_CIS: Attagene CIS-FACTORIAL HepG2 Assay for human Sterol Regulatory Element Binding (SREBP) (AID 2282962); conditions: HepG2 Attagene cis-factorial SREBP reporter, mRNA; actives raise or lower the signal
Method in brief: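 Transfected HepG2 (cis-regulated reporter library, endogenous TFs) → compound 24 h → total RNA → oligo(dT) RT → reporter-specific PCR → FAM primer extension, HpaI cut → CE fluorescence. Fit bidirectional vs DMSO.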

[9] = ATG_TCF_b_cat_CIS: Attagene CIS-FACTORIAL HepG2 Assay for human T-Cell-Factor with beta-catenin (TCF/b-cat) (AID 2282965); conditions: HepG2 TCF/beta-catenin cis-reporter transcription, actives raise or lower the signal
Method in brief: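 HepG2, transient MRTU transfection, cis-element-driven reporters (endogenous TFs). 24 h compound exposure. Readout: reporter mRNA by RT-PCR + 6-FAM primer extension, HpaI digest, capillary electrophoresis. Gain/loss fit vs DMSO baseline.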

[10] = ATG_TAL_CIS: Attagene CIS-FACTORIAL HepG2 Assay for human TAL Basal Promoter (AID 2282966); conditions: HepG2 Attagene cis-factorial TAL promoter reporter; actives raise or lower the signal;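 note: background control endpoint measuring basal TAL promoter reporter mRNA not a specific factor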
Method in brief: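 Steps: transfect HepG2 with multiple reporter transcription units; dose 24 h; isolate RNA, reverse-transcribe, PCR-amplify, label with 6-FAM, digest with HpaI; resolve by capillary electrophoresis. Bidirectional fitting against DMSO baseline.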

[11] = ATG_TGFb_CIS: Attagene CIS-FACTORIAL HepG2 Assay for human Transforming Growth Factor (TGF) (AID 2282967); conditions: HepG2 Attagene CIS TGFb reporter, mRNA transcription; actives raise or lower the signal
Method in brief: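 HepG2 cells transiently transfected with cis-promoter-driven multiple reporter units measure endogenous TF activity; reporter mRNA quantified at 24 h by RT-PCR, FAM labeling, HpaI digestion and capillary electrophoresis. Bidirectional fit vs DMSO.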

[12] = ATG_VDRE_CIS: Attagene CIS-FACTORIAL HepG2 Assay for human Vitamin D Receptor Element (VDRE) (AID 2282968); conditions: HepG2 VDRE cis-reporter transcription, actives raise or lower the signal
Method in brief: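 Cell-based multiplexed reporter format in human liver HepG2 cells, 24 h post-dose. Fluorescence from capillary electrophoresis of reporter cDNA gives the signal, with DMSO as negative control and baseline.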

[13] = target: Estrogen receptor (Homo sapiens) (UniProt P03372); experiment: ATG_ERa_TRANS: Attagene TRANS-FACTORIAL HepG2 Assay for human Estrogen Receptor alpha (ERa) (AID 2282970; active = hit-call score of the fitted dose curve at least 0.9, where 1 is the maximum); conditions: HepG2 Attagene TRANS ERa GAL4 reporter, mRNA
Method in brief: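 Multiplexed cell-based reporter format in HepG2: chimeric ERa-Gal4 protein drives GAL4-UAS reporter transcription. Fluorescent reporter mRNA quantified by capillary electrophoresis 24 hours after dosing; endpoint fitted as signal gain against DMSO.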

[14] = target: X-box-binding protein 1 (Homo sapiens) (UniProt P17861); experiment: ATG_Xbp1_CIS: Attagene CIS-FACTORIAL HepG2 Assay for human X-box Binding Protein 1 (XBP1) (AID 2282972); conditions: HepG2 XBP1 cis-element reporter, Attagene multiplex; actives raise or lower the signal
Method in brief: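 HepG2, transient MRTU transfection (cis-promoter driven), 24 h compound exposure. Total RNA → oligo(dT) RT → PCR → 6-FAM labeling → HpaI cut → CE. Bidirectional fit vs DMSO.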

[15] = ATG_M_19_TRANS: Attagene TRANS-FACTORIAL HepG2 Assay for M19 Transcription Factor (Internal Marker) (AID 2282974; active = hit-call score of the fitted dose curve at least 0.9, where 1 is the maximum); conditions: HepG2 Attagene TRANS-FACTORIAL M19 internal marker reporter
Method in brief: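 Measured here: internal-marker reporter transcript from HepG2 cells transfected with MRTUs, harvested at 24 h. cDNA PCR products were 6-FAM labelled by primer extension, cut with HpaI for 2 h at 37 C, and resolved by CE.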

[16] = ATG_GAL4_TRANS: Attagene TRANS-FACTORIAL HepG2 Assay for GAL4 (Internal Marker) (AID 2282976; active = hit-call score of the fitted dose curve at least 0.9, where 1 is the maximum); conditions: HepG2 Attagene TRANS GAL4 internal marker reporter
Method in brief: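 Liver HepG2 line bearing multiplexed GAL4-UAS reporter constructs; 24 h chemical treatment. Transcripts were quantified as fluorescent fragments on capillary electrophoresis after RT-PCR and HpaI cut, with activity fitted upward from DMSO.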

[17] = target: Signal transducer and activator of transcription 3 (Homo sapiens) (UniProt P40763); experiment: ATG_STAT3_CIS: Attagene CIS-FACTORIAL HepG2 Assay for human Signal Transducer and Activator of Transcription 3 (STAT3) (AID 2282963); conditions: HepG2, Attagene cis-factorial STAT3 reporter transcription; actives raise or lower the signal
Method in brief: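 Values derive from bidirectional fits relative to DMSO of reporter mRNA levels, measured by RT-PCR with capillary electrophoresis, in HepG2 cells carrying transiently transfected cis-regulated reporter units and exposed 24 h.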

[18] = ATG_TA_CIS: Attagene CIS-FACTORIAL HepG2 Assay for human TA Basal Promoter (AID 2282964); conditions: HepG2 Attagene CIS-factorial TA basal promoter reporter; actives raise or lower the signal
Method in brief: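 HepG2 cells transiently transfected with multiple reporter units under cis promoter elements, reporting endogenous transcription factor activity; this endpoint tracks the TA basal promoter as background control. Reporter mRNA after 24 h dosing measured by RT-PCR/capillary electrophoresis; bidirectional fits versus DMSO.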

[19] = target: Nuclear receptor subfamily 1 group I member 3 (Homo sapiens) (UniProt Q14994); experiment: ATG_CAR_TRANS: Attagene TRANS-FACTORIAL HepG2 Assay for human Constitutive Androstane Receptor (CAR) (AID 2282969; active = hit-call score of the fitted dose curve at least 0.9, where 1 is the maximum;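 note: activators raise reporter mRNA above DMSO so AC50 marks induction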); conditions: HepG2 Attagene TRANS-FACTORIAL CAR reporter
Method in brief: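 HepG2 cells transiently transfected with GAL4-UAS reporter units; TRANS format reads activity of exogenous chimeric NR-Gal4 protein. After 24 h dosing, reporter mRNA quantified by RT-PCR, 6-FAM labelling and capillary electrophoresis; gain of signal fitted against DMSO.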

[20] = target: Steroid hormone receptor ERR1 (Homo sapiens) (UniProt P11474); experiment: ATG_ERRa_TRANS: Attagene TRANS-FACTORIAL HepG2 Assay for human Estrogen-Related Receptor alpha (ERRa) (AID 2282971; active = hit-call score of the fitted dose curve at least 0.9, where 1 is the maximum); conditions: HepG2 Attagene TRANS reporter, ERRa transactivation
Method in brief: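 Signal gain relative to DMSO for an ERRa-Gal4 chimeric receptor, read as reporter mRNA by RT-PCR/capillary electrophoresis. Human HepG2 liver cells, transient multiplex reporter transfection, 24 h chemical exposure.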

Measured: AC50

Transcription factor Sp1 (Homo sapiens), sequence (P08047 whole entry, looked up): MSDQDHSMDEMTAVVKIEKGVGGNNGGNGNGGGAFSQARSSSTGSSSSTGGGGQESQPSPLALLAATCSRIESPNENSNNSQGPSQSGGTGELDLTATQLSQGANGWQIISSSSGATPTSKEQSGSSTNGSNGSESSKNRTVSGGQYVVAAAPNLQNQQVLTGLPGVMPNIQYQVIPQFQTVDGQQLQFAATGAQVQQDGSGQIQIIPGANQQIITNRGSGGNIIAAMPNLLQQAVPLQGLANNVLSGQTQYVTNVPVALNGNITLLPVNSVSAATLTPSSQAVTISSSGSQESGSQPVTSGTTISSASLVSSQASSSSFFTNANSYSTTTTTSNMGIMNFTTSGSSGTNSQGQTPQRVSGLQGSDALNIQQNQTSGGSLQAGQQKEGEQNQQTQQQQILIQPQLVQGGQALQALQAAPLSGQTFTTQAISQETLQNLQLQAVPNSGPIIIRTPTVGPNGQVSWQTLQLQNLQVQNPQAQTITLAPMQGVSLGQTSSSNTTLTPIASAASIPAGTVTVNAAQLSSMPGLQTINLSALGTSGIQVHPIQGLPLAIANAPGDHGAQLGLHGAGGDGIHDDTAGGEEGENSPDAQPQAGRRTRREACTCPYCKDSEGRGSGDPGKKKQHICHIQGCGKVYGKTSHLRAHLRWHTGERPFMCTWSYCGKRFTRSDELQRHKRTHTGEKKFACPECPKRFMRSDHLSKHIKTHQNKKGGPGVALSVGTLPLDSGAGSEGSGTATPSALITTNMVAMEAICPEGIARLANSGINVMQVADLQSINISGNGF
Nuclear receptor subfamily 1 group I member 3 (Homo sapiens), sequence (Q14994 whole entry, looked up, the tested form may be a part): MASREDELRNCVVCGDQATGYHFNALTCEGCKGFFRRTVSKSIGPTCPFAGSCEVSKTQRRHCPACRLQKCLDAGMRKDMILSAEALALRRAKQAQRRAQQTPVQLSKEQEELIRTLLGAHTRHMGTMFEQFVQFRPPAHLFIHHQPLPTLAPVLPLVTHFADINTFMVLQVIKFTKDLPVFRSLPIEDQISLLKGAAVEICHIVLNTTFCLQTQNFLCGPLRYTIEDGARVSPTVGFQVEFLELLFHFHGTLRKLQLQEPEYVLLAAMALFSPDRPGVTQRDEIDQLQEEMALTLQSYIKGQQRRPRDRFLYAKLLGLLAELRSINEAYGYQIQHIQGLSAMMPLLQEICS
X-box-binding protein 1 (Homo sapiens), sequence (P17861 whole entry, looked up): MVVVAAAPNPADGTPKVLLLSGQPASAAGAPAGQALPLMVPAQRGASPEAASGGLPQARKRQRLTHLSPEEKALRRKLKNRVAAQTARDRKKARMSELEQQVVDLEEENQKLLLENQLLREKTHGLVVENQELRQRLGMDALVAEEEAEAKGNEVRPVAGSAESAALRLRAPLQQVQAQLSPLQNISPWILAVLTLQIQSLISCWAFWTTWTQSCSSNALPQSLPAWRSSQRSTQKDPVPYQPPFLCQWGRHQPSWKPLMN
Paired box protein Pax-6 (Homo sapiens), sequence (P26367 whole entry, looked up): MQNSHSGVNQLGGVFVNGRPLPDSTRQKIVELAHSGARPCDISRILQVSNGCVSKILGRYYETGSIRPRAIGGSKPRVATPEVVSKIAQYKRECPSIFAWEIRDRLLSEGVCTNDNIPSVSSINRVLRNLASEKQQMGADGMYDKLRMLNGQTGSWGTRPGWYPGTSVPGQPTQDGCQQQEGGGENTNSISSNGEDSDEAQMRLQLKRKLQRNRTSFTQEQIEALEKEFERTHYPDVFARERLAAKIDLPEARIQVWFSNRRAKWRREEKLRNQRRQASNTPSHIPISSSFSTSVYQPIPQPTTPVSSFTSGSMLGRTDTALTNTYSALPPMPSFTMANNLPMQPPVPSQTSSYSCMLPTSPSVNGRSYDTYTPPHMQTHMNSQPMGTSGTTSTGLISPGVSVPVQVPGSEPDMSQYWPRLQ
Signal transducer and activator of transcription 3 (Homo sapiens), sequence (P40763 whole entry, looked up): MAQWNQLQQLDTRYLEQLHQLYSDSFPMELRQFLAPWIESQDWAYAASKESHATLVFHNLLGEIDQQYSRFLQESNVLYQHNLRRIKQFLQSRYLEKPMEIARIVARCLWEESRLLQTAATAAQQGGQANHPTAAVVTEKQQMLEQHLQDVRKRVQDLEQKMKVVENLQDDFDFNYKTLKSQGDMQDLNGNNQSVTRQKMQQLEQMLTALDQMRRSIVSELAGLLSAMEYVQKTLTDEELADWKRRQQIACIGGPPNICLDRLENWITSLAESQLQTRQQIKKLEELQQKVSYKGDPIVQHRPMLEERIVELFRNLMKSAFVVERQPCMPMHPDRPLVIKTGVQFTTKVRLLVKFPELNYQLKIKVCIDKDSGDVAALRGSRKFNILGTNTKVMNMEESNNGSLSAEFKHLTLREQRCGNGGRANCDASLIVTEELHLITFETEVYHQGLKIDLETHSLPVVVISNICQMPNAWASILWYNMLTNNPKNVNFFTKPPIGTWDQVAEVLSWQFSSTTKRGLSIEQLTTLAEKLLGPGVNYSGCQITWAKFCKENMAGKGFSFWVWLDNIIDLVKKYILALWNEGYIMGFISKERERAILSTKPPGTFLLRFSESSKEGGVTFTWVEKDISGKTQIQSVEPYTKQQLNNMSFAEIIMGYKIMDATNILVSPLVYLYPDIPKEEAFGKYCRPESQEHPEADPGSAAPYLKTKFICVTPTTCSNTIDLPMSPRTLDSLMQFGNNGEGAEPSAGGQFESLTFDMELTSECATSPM
Estrogen receptor (Homo sapiens), sequence (P03372 whole entry, looked up, the tested form may be a part): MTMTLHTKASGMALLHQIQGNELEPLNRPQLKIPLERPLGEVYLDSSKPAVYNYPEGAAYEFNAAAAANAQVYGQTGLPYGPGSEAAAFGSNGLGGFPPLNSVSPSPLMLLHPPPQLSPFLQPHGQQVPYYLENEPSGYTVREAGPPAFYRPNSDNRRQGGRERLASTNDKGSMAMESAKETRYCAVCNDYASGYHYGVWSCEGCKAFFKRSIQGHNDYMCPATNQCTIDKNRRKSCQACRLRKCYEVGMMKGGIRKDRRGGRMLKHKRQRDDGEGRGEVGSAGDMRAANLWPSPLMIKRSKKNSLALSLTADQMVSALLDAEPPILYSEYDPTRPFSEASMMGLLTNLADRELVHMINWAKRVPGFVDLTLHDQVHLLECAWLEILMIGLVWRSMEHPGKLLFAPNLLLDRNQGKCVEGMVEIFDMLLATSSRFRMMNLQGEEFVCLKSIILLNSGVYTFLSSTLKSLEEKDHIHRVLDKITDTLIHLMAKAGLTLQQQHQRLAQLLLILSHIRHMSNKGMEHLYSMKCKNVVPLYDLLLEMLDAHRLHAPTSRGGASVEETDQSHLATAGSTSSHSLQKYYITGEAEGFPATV
Steroid hormone receptor ERR1 (Homo sapiens), sequence (P11474 whole entry, looked up, the tested form may be a part): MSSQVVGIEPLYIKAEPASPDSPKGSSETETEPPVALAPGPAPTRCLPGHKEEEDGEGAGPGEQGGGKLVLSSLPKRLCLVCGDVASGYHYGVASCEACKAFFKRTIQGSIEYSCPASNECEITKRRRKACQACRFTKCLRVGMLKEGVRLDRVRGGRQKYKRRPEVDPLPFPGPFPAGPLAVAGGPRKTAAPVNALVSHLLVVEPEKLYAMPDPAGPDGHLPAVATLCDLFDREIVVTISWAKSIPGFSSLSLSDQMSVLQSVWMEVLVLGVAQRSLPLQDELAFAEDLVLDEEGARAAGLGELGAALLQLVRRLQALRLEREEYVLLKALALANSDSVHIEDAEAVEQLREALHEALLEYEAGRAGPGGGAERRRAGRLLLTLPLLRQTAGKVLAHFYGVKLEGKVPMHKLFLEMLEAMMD

CCCC/C=C/C=C\C=O
active: [2] 100 µM | [3] 2.79 µM | [6] 162 µM | [9] 100 µM | [12] 6.51 µM | [14] 178 µM
not listed: [17] | [18] | [19] | [20]
inactive: all other assays above

CCCCOCCOC(=O)COc1ccc(Cl)cc1Cl
active: [3] 39.9 µM
not listed: [4] | [12] | [13] | [19] | [20]
inactive: all other assays above

O=C(O)CCC(=O)O
not listed: [6] | [19] | [20]
inactive: all other assays above

CCCCOC(=O)C(C)CC (stereo not drawn)
inactive: [1] | [2] | [5] | [6] | [7] | [8] | [17] | [18] | [10] | [14]
active: [3] 27.1 µM

CCCC=C(C=O)CC
active: [3] 7.92 µM
not listed: [4] | [13] | [16] | [19] | [20]
inactive: all other assays above

CN(C)c1ccc2nc3ccc(=[N+](C)C)cc-3sc2c1
active: [3] 3.95 µM
not listed: [4] | [9] | [12] | [16] | [20]
inactive: all other assays above

CC1(C)[C@@H]2CC[C@@]1(C)C(=O)C2
not listed: [4] | [16]
inactive: all other assays above

CCC(C)(O)CCCC(C)C (stereo not drawn)
not listed: [5] | [12] | [13] | [20]
inactive: all other assays above

CC(CC(C)C)=NO
not listed: [4] | [13] | [15] | [19] | [20]
inactive: all other assays above

O=C1CCCN1C1CCCCC1
active: [3] 57.1 µM
not listed: [4] | [11] | [16] | [20]
inactive: all other assays above

Fc1ccc(Br)cc1
not listed: [3] | [4] | [13] | [16] | [17]
inactive: all other assays above

C=C(C)C1CC=C(C)CC1 (stereo not drawn)
not listed: [4] | [5] | [6] | [12] | [15] | [18] | [19] | [20]
inactive: all other assays above

C=C(C)C(=O)OCCCCCCCCCCCC
active: [13] 56.7 µM
not listed: [3] | [11] | [12] | [16] | [19]
inactive: all other assays above

CCCCCCOc1ccc(N)cc1
active: [3] 26.8 µM
not listed: [4] | [15] | [16] | [18]
inactive: all other assays above

CC(C)(CO)COC(=O)C(C)(C)CO
not listed: [3] | [5] | [13] | [18] | [19]
inactive: all other assays above

CC(C)(c1ccccc1)c1ccc(Nc2ccc(C(C)(C)c3ccccc3)cc2)cc1
not listed: [3] | [4] | [6] | [12] | [13] | [16] | [20]
inactive: all other assays above

CN(C)Cc1cc(CN(C)C)c(O)c(CN(C)C)c1
not listed: [4] | [12] | [15] | [16] | [18] | [19] | [20]
inactive: all other assays above

CC(C)CCOCc1ccccc1
not listed: [4] | [11] | [15] | [18] | [19]
inactive: all other assays above
